Rows were chosen to be rich in hits. Some 0.9% of all compounds tested hit in one or more screens of this group.
PPARg SRC3 recr: PPARgamma agonists recruiting SRC-3 coactivator, primary screen, biochemical. Peroxisome proliferator-activated receptor gamma (Homo sapiens), P37231. activation, % at 8 µM. AID 731, 2007. biochemical PPARgamma/SRC-3 coactivator recruitment assay. hit rate 0.26% among 200,000; in the data active = activation above about 23%
Target sequence (P37231 whole entry, looked up): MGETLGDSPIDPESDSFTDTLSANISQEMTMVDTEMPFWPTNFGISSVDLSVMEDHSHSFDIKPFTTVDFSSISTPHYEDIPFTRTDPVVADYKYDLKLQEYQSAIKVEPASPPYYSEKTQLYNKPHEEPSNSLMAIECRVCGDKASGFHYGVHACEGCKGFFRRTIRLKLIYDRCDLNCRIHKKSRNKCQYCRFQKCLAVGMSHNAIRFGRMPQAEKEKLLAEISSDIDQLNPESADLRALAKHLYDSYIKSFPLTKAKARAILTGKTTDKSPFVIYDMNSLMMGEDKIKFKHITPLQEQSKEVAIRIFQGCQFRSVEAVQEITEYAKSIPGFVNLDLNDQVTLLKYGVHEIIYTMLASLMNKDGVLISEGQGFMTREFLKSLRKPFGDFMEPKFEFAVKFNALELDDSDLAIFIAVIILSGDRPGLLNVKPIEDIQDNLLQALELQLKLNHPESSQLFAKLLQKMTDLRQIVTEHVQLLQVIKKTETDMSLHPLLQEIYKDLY
SRC3 TRFRET art: TR-FRET detection interference compounds, artefact control for PPARgamma SRC-3 recruitment agonists, biochemical, TR-FRET ratio | TR-FRET artefact counter-screen, PPARgamma/SRC-3 format; active compounds read high | TR-FRET ratio at 8 µM | hit rate 0.39% among 99,000 | AID 1048, 2008
PPARg SRC2 recr: agonists of PPARg-SRC-2 recruitment, primary screen, biochemical, HTS; Peroxisome proliferator-activated receptor gamma (Homo sapiens), P37231; PPARgamma LBD-SRC-2 recruitment; activation, % at 8 µM; hit rate 0.34% among 200,000; in the data active = activation above about 22%
SRC1 TRFRET art: TR-FRET detection interference compounds, primary screen, artefact control for PPARgamma SRC-1 recruitment agonists, biochemical, TR-FRET emission ratio. TR-FRET detection artefact counter-screen; active compounds read high. TR-FRET ratio at 8 µM. hit rate 0.34% among 99,000. AID 1051, 2008; in the data active = TR-FRET ratio above about 2300
PPARg SRC-1 ag: PPARgamma agonists recruiting SRC-1 coactivator, primary screen, biochemical | Peroxisome proliferator-activated receptor gamma (Homo sapiens), P37231 | activation, % at 8 µM | hit rate 0.41% among 200,000 | AID 631, 2007 | PPARgamma-SRC-1 coactivator recruitment biochemical assay; in the data active = activation above about 19%
SRC2 TRFRET art: TR-FRET signal artefacts, primary screen, artefact control for PPARgamma SRC-2 agonist project, biochemical; TR-FRET artefact counter-screen; active compounds read high; TR-FRET ratio at 8 µM; hit rate 0.4% among 200,000
PPARg SRC2 ag: agonists of PPARgamma SRC-2 coactivator recruitment, confirmation, biochemical, HTS; shares compounds with PPARg SRC3 recr; biochemical SRC-2 recruitment by PPARgamma; activation, % at 8 µM; hit rate 52% among 790; AID 1297, 2008; in the data active = activation above about 22%
PPARg SRC1 conf: PPARgamma agonists recruiting SRC-1 coactivator, confirmation, biochemical; hit rate 43% among 790; PPARgamma–SRC-1 coactivator recruitment biochemical assay; activation, % at 8 µM; shares compounds with PPARg SRC3 recr; in the data active = activation above about 20%
PPARg SRC3 ag: PPARgamma-driven SRC-3 coactivator recruitment agonists, confirmation, biochemical; shares compounds with PPARg SRC3 recr; biochemical PPARgamma-SRC-3 coactivator recruitment, agonist mode; activation, % at 8 µM; hit rate 29% among 790; AID 1301, 2008; in the data active = activation above about 24%
Large screens that a line does not name were inactive (follow-up assays come after a bar, where shown). Cut-off read from the data, not from the text of the source, unless noted: active = TR-FRET ratio above about 2000; inactive = the rest.

COc1ccc(S(=O)(=O)N2CCc3ccccc3C2)cc1	none
COc1cc(C(=O)Nc2nnc(-c3sccc3C)s2)cc(OC)c1OC	PPARg SRC2 recr 24, PPARg SRC-1 ag 29 (no result: SRC3 TRFRET art, SRC1 TRFRET art) | PPARg SRC2 ag 55 | PPARg SRC1 conf 43 | PPARg SRC3 ag 37
CC1(C)Cc2c(C#N)c(SCc3ccccc3)nc(N3CCOCC3)c2CO1	none (no result: SRC3 TRFRET art, SRC1 TRFRET art)
COc1cccc(Nc2nc(-c3sc(NC(=O)c4ccccc4)nc3C)cs2)c1	PPARg SRC3 recr 27 (no result: SRC3 TRFRET art, SRC1 TRFRET art) | PPARg SRC2 ag 42 | PPARg SRC1 conf 26 | PPARg SRC3 ag inactive
CCOc1ccc(NC(=O)CSc2nnc(COc3c(C)cccc3C)o2)cc1	none (no result: SRC3 TRFRET art, SRC1 TRFRET art)
Cc1cc(C(=O)OCC(=O)c2ccc(Br)s2)no1	PPARg SRC3 recr 123, PPARg SRC2 recr 90, PPARg SRC-1 ag 65, SRC2 TRFRET art 2269 (no result: SRC3 TRFRET art, SRC1 TRFRET art) | PPARg SRC2 ag 54 | PPARg SRC1 conf 34 | PPARg SRC3 ag 39
O=c1c(O)c(-c2ccc(O)cc2O)oc2cc(O)cc(O)c12	PPARg SRC-1 ag 23 | PPARg SRC2 ag inactive | PPARg SRC1 conf inactive | PPARg SRC3 ag inactive
C=CCn1c(NC(C)c2cc(Cl)ccc2O)nc2ccccc21 (stereo unspecified)	PPARg SRC3 recr 28, PPARg SRC2 recr 27, PPARg SRC-1 ag 41 (no result: SRC3 TRFRET art, SRC1 TRFRET art) | PPARg SRC2 ag inactive | PPARg SRC1 conf 32 | PPARg SRC3 ag 31
COc1ccc(OC)c(C(=O)COC(=O)c2cc(C)oc2C)c1	none (no result: SRC3 TRFRET art, SRC1 TRFRET art)
CSc1oc(-c2ccccc2)nc1C(N)=O	PPARg SRC3 recr 30 (no result: SRC3 TRFRET art, SRC1 TRFRET art) | PPARg SRC2 ag 27 | PPARg SRC1 conf inactive | PPARg SRC3 ag inactive
Cc1cc(C)n(-c2ccc(S(N)(=O)=O)cc2[N+](=O)[O-])n1	none
c1csc(-c2csc(-c3cccs3)n2)c1	none (no result: SRC3 TRFRET art, SRC1 TRFRET art)
COC(=O)c1nc(NC2=NCCCCC2)n[nH]1	none (no result: SRC3 TRFRET art, SRC1 TRFRET art)
CCOC(=O)c1c(-c2ccccc2)csc1NC(=O)c1ccc(S(=O)(=O)N2CC(C)OC(C)C2)cc1 (stereo unspecified)	none (no result: SRC3 TRFRET art, SRC1 TRFRET art)
O=C(NC(=S)Nc1ccc(C(F)(F)F)cc1)c1csnn1	none
COc1ccc2c(c1)[nH]c(=O)c1sc3ccccc3c12	none (no result: SRC3 TRFRET art, SRC1 TRFRET art)
C/C(=N/NS(=O)(=O)c1ccc(Cl)cc1)c1cccc(NC(=O)c2ccc(Cl)cc2Cl)c1	PPARg SRC2 recr 24 (no result: SRC3 TRFRET art, SRC1 TRFRET art) | PPARg SRC2 ag inactive | PPARg SRC1 conf inactive | PPARg SRC3 ag inactive
CCC(/C=C1\Sc2ccc(OC)cc2N1CCO)=C\c1sc2ccc(OC)cc2[n+]1CCO	PPARg SRC-1 ag 23 | PPARg SRC2 ag inactive | PPARg SRC1 conf inactive | PPARg SRC3 ag inactive
O=C1CCCN1CCCNC(=S)Nc1ccc(F)cc1	none
COc1cccc(-c2cc3c(=O)n(-c4ccccc4)c(=S)[nH]c3s2)c1	PPARg SRC2 recr 31, PPARg SRC-1 ag 23, SRC2 TRFRET art 1988 (no result: SRC3 TRFRET art, SRC1 TRFRET art) | PPARg SRC2 ag inactive | PPARg SRC1 conf inactive | PPARg SRC3 ag inactive
COC(=O)c1nnn(-c2ccccc2)c1N	none (no result: SRC3 TRFRET art, SRC1 TRFRET art)
O=C(Nc1cc(SCC(O)CO)cc([N+](=O)[O-])c1)c1ccc(-n2cnnn2)cc1 (stereo unspecified)	PPARg SRC3 recr 28, PPARg SRC2 recr 59, PPARg SRC-1 ag 62 | PPARg SRC2 ag inactive | PPARg SRC1 conf inactive | PPARg SRC3 ag inactive
Nc1cc(=O)[nH]c(SCC(=O)Nc2cc(S(=O)(=O)N3CCOCC3)ccc2Cl)n1	none
Cc1ccc(-n2c(-c3cn(C)nc3C)n[nH]c2=S)cc1	none
S=c1[nH]c(-c2ccc(Cl)cc2)cs1	SRC3 TRFRET art 2141, PPARg SRC2 recr 30, SRC1 TRFRET art 2339, PPARg SRC-1 ag 27, SRC2 TRFRET art 1997 | PPARg SRC2 ag 27 | PPARg SRC1 conf inactive | PPARg SRC3 ag inactive
Cc1ccccc1C(=O)Nc1nnc(-c2ccco2)s1	SRC1 TRFRET art 2497, PPARg SRC-1 ag 24, SRC2 TRFRET art 2099 | PPARg SRC2 ag 42 | PPARg SRC1 conf 36 | PPARg SRC3 ag 26
CCOC(=O)c1cccc(NC(=O)CSc2nnc(COc3ccccc3C)o2)c1	PPARg SRC-1 ag 20 (no result: SRC3 TRFRET art, SRC1 TRFRET art) | PPARg SRC2 ag inactive | PPARg SRC1 conf inactive | PPARg SRC3 ag inactive
CCCCOC(=O)C(C)Nc1n[nH]c(=S)[nH]c1=O (stereo unspecified)	PPARg SRC3 recr 26 (no result: SRC3 TRFRET art, SRC1 TRFRET art) | PPARg SRC2 ag 27 | PPARg SRC1 conf 27 | PPARg SRC3 ag inactive
COc1cc(NC(=O)c2ccc(C)cc2)c(OC)cc1NC(=O)CN1CCOCC1	none (no result: SRC3 TRFRET art, SRC1 TRFRET art)
COc1ccccc1-n1c(SCC(=O)NC(C)(C)C)nc(O)cc1=O	none (no result: SRC3 TRFRET art, SRC1 TRFRET art)
Cc1cc(NC(=O)CSc2nc3cc(Cl)ccc3s2)no1	none (no result: SRC3 TRFRET art, SRC1 TRFRET art)
Cc1noc(C)c1C(=O)N1CCCC(C(=O)c2cccc(C(F)(F)F)c2)C1 (stereo unspecified)	none
C=CCn1c(NCc2cc(C)ccc2O)nc2ccccc21	none (no result: SRC3 TRFRET art, SRC1 TRFRET art)

Bioassay records as filed in PubChem BioAssay.
